Laboratory results published in PubChem BioAssay AID1347076 (National Center for Advancing Translational Sciences (NCATS), 2019).
Among all 400,000 compounds or so, about 13,000 (3.2%) were called active. Entries that show only a call come without a potency. About 18% were inconclusive and are not listed. The sample holds actives, similar compounds and a random draw of the others, so the mix is not that of the screen. The call rests on the fitted dose curve; in most records, active means well fitted cell-killing curve with a large enough effect; inconclusive means small, poorly fitted or top-dose-only effect, or effect the other way; inactive means flat fitted curve, though single readings scatter.

Assay: qHTS assay for MDR1-selective chemotherapeutics: Primary screen using the drug-selected MDR subline cells KB-V1; further: nearly all actives have a fitted effect of over 60% in size
Conditions: KB-V1 MDR cells viability, CellTiter-Glo, 72 h; series mostly up to 46.1 µM
Outline: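 Potencies derive from concentration-effect curves fitted to normalized luminescence (CellTiter-Glo) of KB-V1 cells treated for 72 h at 37 degrees C in phenol-red-free DMEM containing 10% FBS.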
Potency means the concentration at half of the fitted maximal effect.

Structure (SMILES) | Potency
CN(C)CCCN(C(=O)c1ccc(S(=O)(=O)N2CCCCCC2)cc1)c1nc2ccc(Br)cc2s1 | 23.1 µM (active)
CS(=O)c1ccc(/C=C2\C=Cc3ccccc32)cc1 (centres undefined) | inactive
CC(=O)NC(c1cccc(F)c1)c1nc(-c2cccc(F)c2)cs1 (centres undefined) | inactive
COc1ccc(/C=C(/CC(=O)Nc2ccc(C)cc2)c2nc3ccccc3s2)cc1 | inactive
CN1OC[C@@H]2CN[C@H](c3ccc(-c4ccccc4)cc3)C[C@@H]21 | inactive
COCCN(CCOC)S(=O)(=O)c1ccc(C(=O)Nc2nc3c(s2)CCc2ccccc2-3)cc1 | 8.2 µM (active)
COc1cccc(CNC(=O)CN2C(=O)NC(Cc3ccccc3)(c3ccccc3)C2=O)c1 (centres undefined) | inactive
Cc1ccc(Sc2ccc(NC(=O)c3ccc(F)cc3)cc2C#N)cc1 | inactive
C=CCn1c2ccccc2c2nnc(SC(CC)C(=O)Nc3nc(C)c(C(=O)OCC)s3)nc21 (centres undefined) | 2.31 µM (active)
Cc1ccc(S(=O)(=O)N2CCN(c3ccccc3)CC2)cc1C | inactive
O=S(=O)(NCc1ccc(Cl)cc1Cl)c1cccs1 | inactive
CCOc1ccc(S(=O)(=O)N2CCN=C2Cc2ccccc2)cc1C | inactive
CCc1nc2ccc(C(=O)N(C)Cc3ccco3)cn2c1N(C)C(=O)Cc1ccccc1 | inactive
Cc1ccccc1C1=NC(C(F)(F)F)(C(F)(F)F)c2c(n(-c3ccc(F)cc3)c(=O)[nH]c2=O)N1 | 14.6 µM (active)
COc1cc(S(=O)(=O)N(Cc2cccs2)C2CC2)ccc1-n1cnnn1 | 4.61 µM (active)
COc1ccc(C)cc1S(=O)(=O)NC1CCCCC1 | inactive
CCNC(=O)c1cc2c(c(-c3cccc(-c4cncnc4)c3)n1)[C@H](CCO)N(C(C)=O)C2 | inactive
O=C(COc1cccnc1[N+](=O)[O-])Nc1ccc(Cl)cc1F | inactive
Cc1ccc(-c2nc(=N)sn2Cc2ccccc2)cc1 | inactive
COc1cc(OC)cc(C(=O)Nc2cc3nn(-c4ccccc4)nc3cc2Cl)c1 | inactive
CCOC(=O)c1c(NC(=O)Cc2coc3ccc(CC)cc23)sc2c1CCC2 | inactive
C[C@@H]1CN([C@H](C)CO)C(=O)c2cc(-c3ccc(F)cc3)cnc2O[C@H]1CN(C)C(=O)c1ccc(F)cc1 | inactive

Structure (SMILES) | Potency
Cn1c(C(=O)NCCCN2CCN(c3cccc(Cl)c3)CC2)cc2c(=O)n(C)c3ccccc3c21 | inactive
CC1(C(=O)NS(=O)(=O)c2ccccc2Cl)CCN1C(=O)c1cccc(F)c1 (centres undefined) | inactive
COc1cc(C#Cc2ccc3cc(CCCO)oc(=O)c3c2)cc(OC)c1 | 3.66 µM (active)
N#CNC1=NCN(CCc2ccccc2)CN1 | inactive
CCCCS(=O)(=O)c1oc(-c2cccs2)nc1S(=O)(=O)c1ccccc1 | inactive
O=C(CSc1nnc(-c2cccnc2)n1CCc1ccccc1)NCc1ccccc1 | inactive
CCCCC(CCCC)c1ccc(C=Nc2ccc(/C=C/c3ccnc4ccccc34)cc2)cc1 | inactive
O=C(CN1CCSc2ccccc21)N1CCN(c2ccccc2)CC1 | inactive
CC1=C(C(=O)NC2CC(C)(C)Cc3c2cnn3-c2ccc(C)cc2)OCCO1 (centres undefined) | inactive
O=C1OCC2=C1C(c1ccc(Cl)cc1)c1cc3c(cc1O2)OCO3 (centres undefined) | 23.1 µM (active)
CCOc1ncccc1C(=O)OCC(=O)N1c2ccccc2CC1C (centres undefined) | inactive
CC1(C(=O)Nc2ccccc2Br)CCN1C(=O)CC1CC1 (centres undefined) | inactive
COc1ccc2[nH]c(=S)cc(C)c2c1 | 14.6 µM (active)
OC[C@@H]1CN(Cc2cccs2)C[C@H](n2cnc3c(NC4CCCC4)ncnc32)O1 | inactive
CCOc1ccc(C(=O)Nc2ccc3nc4c(c(Nc5ccccc5OC)c3c2)CCCC4)cc1 | inactive
COc1ccc(NC(=O)CSc2nc(NS(=O)(=O)c3ccc(C)cc3)cc(=O)[nH]2)cc1 | 3.66 µM (active)
C=CCn1c(SCC(=O)NC(=O)Cc2ccccc2)nc2ccccc2c1=O | inactive
CCc1nc2ccc(C(=O)Nc3cccc(OC)c3)cn2c1N(CCC(C)C)CCN(C)C | inactive
O=C(CSc1ccc(-c2ccco2)nn1)NCc1ccc2c(c1)OCO2 | inactive
C/C=C/c1ccc(OCC(=O)OCC(=O)Nc2c(C)nn(-c3ccccc3)c2C)c(OC)c1 | inactive
COc1ccc([C@H]2N[C@]3(CCCN(CC4CCCCC4)C3=O)[C@H]3C(=O)N(C)C(=O)[C@@H]23)cc1 | inactive
Oc1ccc(Br)cc1/C=N/Nc1ccccn1 | inactive

Structure (SMILES) | Potency
Cc1ccc(C(=O)NC2CCN(C(=O)N3CCOCC3)CC2)cc1 | inactive
CCCCN(C)S(=O)(=O)c1ccc(C(=O)Nc2sc3c(c2C(N)=O)CC(C)(C)NC3(C)C)cc1 | inactive
O=C(Nc1ccccc1C(F)(F)F)c1nc(S(=O)(=O)Cc2ccccc2F)ncc1Cl | inactive
CCCNC(=O)C1(C)CCN(C(=O)c2ccc(F)cc2Cl)C1 (centres undefined) | inactive
CC(=O)c1ccccc1NC(=O)C1CC(=O)N(c2ccc3c(c2)OCCO3)C1 (centres undefined) | 16.4 µM (active)
CCN(CC)C(=O)CSc1nc2ccccc2o1 | inactive
Cc1cccc(C(=O)NC2CCN(CC(=O)Nc3cccc(Cl)c3)CC2)c1 | inactive
CCOCCc1nn2c(=O)cc(COC(=O)CNC(=O)c3ccc(C(C)(C)C)cc3)nc2s1 | inactive
O=C(CCC1CCCC1)N=C1SC2CS(=O)(=O)CC2N1Cc1ccccc1 (centres undefined) | inactive
Cc1cccc(Nc2nc(-c3ccccc3)cs2)n1 | inactive
O=C1c2ccccc2C(=O)N1CCCCCCN1C(=O)c2ccccc2C1=O | inactive
O=C(CN1CCN(S(=O)(=O)c2ccc(F)cc2)CC1)NC1CC1 | inactive
COc1ccc(S(=O)(=O)N2CCC(C(=O)NCCC(=O)NCCc3cccc(F)c3)CC2)cc1 | inactive
Cc1nn(-c2ccc(F)cc2)c(-n2cccc2)c1C(=O)N1CCN(c2ccccc2)CC1 | 20.6 µM (active)
COc1ccc(N2C(=O)CSC23C(=O)N(Cc2cccc(F)c2)c2ccccc23)cc1Cl (centres undefined) | 16.4 µM (active)
CCc1nc2ccc(C(=O)NC3CCN(Cc4ccccc4)CC3)cn2c1N(C)CCN1CCOCC1 | inactive
CC1(C)Cc2cccc(OCC(N)=O)c2O1 | inactive
CCC1(C)CC(=O)c2c(ccc3oc(C(=O)Nc4ccc(C(C)=O)cc4)c(C)c23)O1 (centres undefined) | inactive
CN(C(=O)COc1ncnc2c1cnn2-c1ccccc1)C1CCCCC1 | 9.2 µM (active)
COc1cc(C=NC2CCCCC2)ccc1O | inactive
